DT40 TDP1 CPT = qHTS for Inhibitors of human tyrosyl-DNA phosphodiesterase 1 (TDP1): qHTS in cells in presence of CPT; 420,000 compounds, 12% hits; Potency, µM (doses to about 46.2 µM), for the others: at the highest dose activity change, negative = growth inhibition, hits mostly inhibitors; chicken DT40 Tdp1-/-;hTDP1 cells + 20 nM CPT, ATP luminescence, 48 h; note: potency is the fitted concentration of half-maximal effect; nearly all actives have a fitted effect of over 55% in size
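Chicken DT40 Tdp1-/- cells stably complemented with human TDP1 were seeded at 400 cells/well in medium containing 20 nM camptothecin, exposed to pin-transferred compounds, and grown at 37 °C for at least 48 hr. Viability was read as ATP luminescence.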
RORg inh = qHTS for inhibitors of ROR gamma transcriptional activity; 310,000 compounds, 5.4% hits; Nuclear receptor ROR-gamma (Mus musculus), P51450; Potency, µM (highest dose often 53.6 µM), for inactives: at the top dose activity change, negative = inhibition, hits mostly inhibitors; Drosophila S2 Gal4-RORgamma UAS-luciferase reporter, 20 h; note: potency is the fitted concentration of half-maximal effect; nearly all actives have a fitted effect of over 60% in size
Target sequence (P51450 whole entry, looked up, the tested form may be a part): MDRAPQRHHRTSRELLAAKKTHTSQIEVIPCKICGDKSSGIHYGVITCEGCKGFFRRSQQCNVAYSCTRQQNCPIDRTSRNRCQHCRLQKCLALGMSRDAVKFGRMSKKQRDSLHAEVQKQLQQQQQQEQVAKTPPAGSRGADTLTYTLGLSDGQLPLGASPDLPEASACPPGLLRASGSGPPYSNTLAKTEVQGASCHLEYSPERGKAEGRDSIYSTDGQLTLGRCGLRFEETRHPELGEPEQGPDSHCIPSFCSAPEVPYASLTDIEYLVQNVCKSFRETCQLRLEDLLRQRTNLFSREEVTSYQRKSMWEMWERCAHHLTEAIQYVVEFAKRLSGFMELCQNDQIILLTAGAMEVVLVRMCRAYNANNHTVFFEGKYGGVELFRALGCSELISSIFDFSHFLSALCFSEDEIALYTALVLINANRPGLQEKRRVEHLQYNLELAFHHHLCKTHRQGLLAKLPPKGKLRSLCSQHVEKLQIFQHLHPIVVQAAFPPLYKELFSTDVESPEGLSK
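Luminescence from a UAS-regulated Photinus luciferase reporter in stably transfected Drosophila Schneider cells is measured; decreased signal marks ROR gamma inhibition. Fusion expression is induced by 700 uM copper sulfate for 20 hr.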
VP16 counter = VP16 counterscreen qHTS for inhibitors of ROR gamma transcriptional activity; AID 2546, 2010; Drosophila S2 Gal4-VP16 UAS-luciferase, luminescence, 20 h; 310,000 compounds, 3.5% hits; Potency, µM (top dose mostly 53.6 µM), inactives show at the highest dose activity, negative = inhibition, hits mostly inhibitors;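 note: Gal4-VP16 expression switched on by copper sulfate through the metallothionein promoter; potency is the fitted concentration of half-maximal effect; nearly all actives have a fitted effect of over 50% in size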
DT40 TDP1 no CPT = qHTS for Inhibitors of human tyrosyl-DNA phosphodiesterase 1 (TDP1): qHTS in cells in absence of CPT; DT40 Tdp1-/- hTDP1 cells, no CPT, ATP luminescence, 48 h; Potency, µM (highest dose often 46.2 µM), inactives show at the top dose activity change, negative = growth inhibition, most hits filed as inhibitors; 420,000 compounds, 15% hits; AID 686978, 2013; note: potency is the fitted concentration of half-maximal effect; nearly all actives have a fitted effect of over 55% in size
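Growth of hTDP1-complemented DT40 Tdp1-knockout cells is measured by ATP luminescence after at least 48 hr compound exposure at 37 °C, with DMSO substituting for the 20 nM CPT used in the parallel screen.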
ELG1 repair inh = qHTS screen for small molecules that inhibit ELG1-dependent DNA repair in human embryonic kidney (HEK293T) cells expressing luciferase-tagged ELG1. HEK293T ELG1-luciferase reporter, luminescence, 16 h; DNA damage induced by 5-fluorouridine. Potency, µM (top dose mostly 46.1 µM), for inactives: at the highest dose activity change, negative = inhibition, actives largely listed as inhibitors. 330,000 compounds, 2.3% hits. AID 504467, 2011; note: potency is the fitted concentration of half-maximal effect; nearly all actives have a fitted effect of over 55% in size
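Step one: seed 2,000 cells per well. Step two: pin-transfer compound or DMSO alongside 5-fluorouridine. Step three: incubate 16 hr, 37 °C, 5% CO2. Step four: add ONE-Glo, wait 30 min, read luminescence.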
IL1B secr inh = qHTS for Inhibitors of Inflammasome Signaling: IL-1-beta AlphaLISA Primary Screen. THP-1 LPS/ATP IL-1B secretion, AlphaLISA, 16 h; stronger effect = lower value. activity change, % at 57.5 µM. 360,000 compounds, 4.7% hits. AID 743279, 2014; in the data active = activity change below about -50%; inconclusive = mostly about -30% to -49%
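Secreted IL-1B measured by AlphaLISA bead assay after 16 h compound exposure of THP-1 cells; compounds (final up to 57.5 uM) added 1 h before LPS (250 ng/mL) and ATP (1.25 mM) stimulation; lower signal means less secretion.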
Active calls of the source: *; ? = inconclusive; . = no result given; [ ] = remark or other dose. Sampled rows, rich in hits. Any-hit rate of the full collection: about 21%. Unless noted, calls come from the whole dose curve; as a rule, active = well fitted curve in the direction sought with a large enough effect; inconclusive = small, poorly fitted or top-dose-only effect, or another doubt; inactive = no such curve, though single readings can be large; an effect the other way counts as inactive or inconclusive. % is set by controls: 0 for no effect and ±100 for the full control effect.

SMILES	DT40 TDP1 CPT	RORg inh	VP16 counter	DT40 TDP1 no CPT	ELG1 repair inh	IL1B secr inh
O=C(Nc1ccccc1)c1cc(C2COCCN2C(=O)c2ccccn2)on1 (stereo unspecified)	-10.1%	.	.	?	.	-1.3
Cc1nn(C)c2c1c(-c1ccccc1)cc(=O)n2Cc1ccc(F)cc1	16.4µM*	.	.	?	.	.
COc1cccc(C(=O)NNC(=O)c2ccc3ccccc3c2O)c1	?	.	.	9.2µM*	.	51.1
CC(=O)Nc1cc(C)nn1-c1nc(C)cc(C)n1	-6.3%	?	0.3%	-3.9%	0.5%	2.1
COc1cccc(C(=O)NNC(=O)c2ccccc2)c1	-9.1%	-22.4%	-12.8%	7.4%	?	14.0
CCCNC(=O)c1cccc(Cn2nc(C)c(Br)c2C)c1	16.4µM*	21.3%	-1.1%	20.6µM*	?	-10.2
CCN(CC(=O)Nc1ccc(NC(C)=O)cc1)C(=O)c1cccc(Oc2ccccc2)c1	12.6%	.	.	-6.5%	5.0%	-7.0
CC(OC(=O)c1n[nH]c2ccccc12)C(=O)Nc1ccccc1[N+](=O)[O-] (stereo unspecified)	?	.	.	14.6µM*	?	6.3
CC1CCCN(C(=O)C2CCN(S(=O)(=O)c3cccs3)CC2)C1 (stereo unspecified)	?	.	.	-16.8%	19.4%	-0.2
CCOC(=O)Cc1ccc(Nc2nc3cc(-c4sccc4C)sc3c(=O)n2C)cc1	2.91µM*	.	.	3.66µM*	.	0.0
COc1cccc(NC(=O)CCCn2c(=O)c3cccn3c3cccnc32)c1	?	.	.	20.6µM*	.	.
CCN(C(=O)c1cn(C)c(=O)c2ccccc12)c1cccc(C)c1	-29.6%	.	.	?	.	.
Cc1ccc(C)c(NC(=S)NCc2cccn2C)c1	.	10µM*	11.2µM*	.	10.4%	.
COC(=O)[C@@]1(Cc2ccc(OC)cc2)[C@H]2c3cc(C(=O)N(C)C)n(Cc4ccc(OC(F)(F)F)cc4)c3C[C@H]2CN1C(=O)c1ccccc1	20.6µM*	?	-10.8%	20.6µM*	?	-62.1*
Cc1cc(OC(C)C(=O)N(Cc2ccco2)Cc2ccccc2F)cc(C)c1Cl (stereo unspecified)	20.6µM*	.	.	13µM*	.	.
O=C(Nc1cc(Sc2nc3ccccc3s2)cc([N+](=O)[O-])c1)c1ccccc1F	20.6µM*	16.5%	4.4%	?	?	33.1
Cc1ccc(S(=O)(=O)N2C[C@@H]3CCCC[C@@H]3[C@@H](C)[C@H]2CC(=O)c2ccccc2)cc1	14.6µM*	.	.	13µM*	6.8%	6.5
Cc1nc2c3cc(Cl)ccc3n(CCN3CCOCC3)c2s1	?	3.4%	0.8%	14.6µM*	?	-23.4
O=C(Nc1ccc(Cl)cc1)C1CCCN(c2cnccn2)C1 (stereo unspecified)	?	-1.1%	-19.1%	?	8.4%	-16.5
O=C(NNS(=O)(=O)c1ccc(F)cc1)c1cccc(O)c1	-4.9%	-0.5%	4.4%	8.5%	-5.0%	20.1
Cc1cc(C)c(S(=O)(=O)/N=C2\C=C(NS(=O)(=O)c3ccccc3)C(=O)c3ccccc32)c(C)c1	?	-9.3%	6.8%	-18.1%	-6.2%	29.7
O=C(c1n[nH]c2c1CCCC2)N1CCOc2ccc(C(O)C(c3ccccc3)c3ccccc3)cc2C1 (stereo unspecified)	19.4%[9.04 µM]	.	.	?	.	.
COc1ccccc1N1CCN(S(=O)(=O)CCNC(=O)Cc2ccc(F)cc2)CC1	20.6µM*	.	.	?	?	-3.7
CC(=O)NC(=S)Nc1ccc(S(=O)(=O)N2CCOCC2)cc1	15.8%	23.3%	-2.9%	-16.9%	0.1%	-1.7
Cn1c(=O)c2c(nc(SCCN3CCOCC3)n2Cc2ccc(Cl)cc2)n(C)c1=O	-26.1%	.	.	?	.	-2.0
SMILES	DT40 TDP1 CPT	RORg inh	VP16 counter	DT40 TDP1 no CPT	ELG1 repair inh	IL1B secr inh
COC(=O)C12CC3(CCC4C5C(C(OCc6ccccc6)C41)C52)OCCO3 (stereo unspecified)	.	16.4%[10 µM]	-0.3%[10 µM]	.	.	.
COc1ccc2oc(C(=O)N3CCN(S(=O)(=O)c4cccc([N+](=O)[O-])c4)CC3)c(C)c2c1	16.4µM*	17.5%	5.7%	14.6µM*	7.3µM*	-3.3
COc1cc(OC)nc(Oc2ccccc2C=O)n1	?	.	.	?	.	-15.9
O=C(NCc1ccccn1)Nc1ccccc1Cl	-9.8%	19.4%	22.0%	2.0%	?	-28.3
Cc1ccc(OCC(=O)NNc2c3ccccc3nc3ccccc23)cc1	?	10µM*	12.6µM*	16.4µM*	?	-15.0
O=S(=O)(N[C@H]1C[C@@H](NS(=O)(=O)OCC(Cl)(Cl)Cl)C2CCCCC21)OCC(Cl)(Cl)Cl (stereo partly specified)	?	14.7%	?	23.1µM*	-4.8%	2.7
Cc1ccc(S(=O)(=O)N2C[C@@H](C)[C@]3(C2)[C@H](O)[C@H](OC(=O)NCc2ccco2)C[C@H]2C(=O)N(c4ccccc4)C(=O)[C@H]23)cc1	-1.0%	.	.	-1.1%	.	-8.9
COC(=O)C(CO)NC(=O)C(C)NC(=O)CNC(=O)OCc1ccccc1 (stereo unspecified)	0.9%	14.7%	0.0%	10.4%	7.1%	2.2
C/C(=N\NC(=O)c1cc2ccccc2cc1O)c1cccs1	-21.1%	-37.8%	?	13µM*	?	-50.4*
CCn1c(=O)n(CC)c2cc(N3CCCC3)c(NC(=O)c3c(F)cccc3F)cc21	?	4.1%	-2.5%	11.6µM*	?	20.1
CCOc1ccc(C(=O)C(CN2CCOCC2)c2ccccc2)cc1 (stereo unspecified)	3.26µM*	?	?	3.26µM*	?	-95.0*
COc1ccc(N2C(=O)NC(NS(=O)(=O)c3ccccc3)(C(F)(F)F)C2=O)cc1 (stereo unspecified)	-5.5%	-20.3%	2.1%	-6.2%	11.5%	-19.4
COc1ccc(Br)cc1CNC(=O)CCc1nc(-c2ccccc2F)no1	16.4µM*	-7.5%	0.8%	?	?	-1.0
CC1CCC2(CC1)NC(=O)N(CC(=O)NC(C)c1ccc(F)c(F)c1)C2=O (stereo unspecified)	0.4%	.	.	-23.8%	-1.1%	6.7
Cc1ccc(NC(=O)c2ncn(CCCNCc3ccccn3)n2)cc1C	-10.2%	.	.	0.6%	.	-16.5
COc1ccc(-c2cc(C(=O)NCCc3ccccc3)c3c(-c4ccc(Cl)cc4)[nH]nc3n2)cc1	11.6µM*	.	.	10.3µM*	.	.
CC(=O)c1ccc2ccccc2c1OC(=O)c1ccncc1	?	.	.	25.9µM*	.	1.1

Source: PubChem BioAssay
